# A selection: hits, their analogues and other compounds. The true share with any hit is near 9.2%.
# ELG1 repair inh: qHTS screen for small molecules that inhibit ELG1-dependent DNA repair in human embryonic kidney (HEK293T) cells expressing luciferase-tagged ELG1 | HEK293T ELG1-luciferase reporter, luminescence, 16 h; DNA damage induced by 5-fluorouridine | Potency, µM (series often up to 46.1 µM), without a hit: at the top dose activity change, negative = inhibition, actives largely listed as inhibitors | hit rate 2.3% among 330,000 | AID 504467, 2011; note: % is set by controls: 0 for no effect and ±100 for the full control effect; nearly all actives have a fitted effect of over 55% in size
#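 Quantitative HTS, concentration-response format. 2,000 cells/well co-treated with 5-fluorouridine and compound, 16 hr in 5% CO2 at 37 °C; ONE-Glo luminescence read after 30 min.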
# FLuc modulator: qHTS profiling assay for firefly luciferase inhibitor/activator using purifed enzyme and Km concentrations of substrates (counterscreen for miR-21 project) | Potency, µM (titrated, usually from 57.5 µM), without a hit: top-dose activity change, negative = inhibition, actives largely listed as inhibitors | hit rate 6.9% among 360,000 | AID 588342, 2011 | Luciferin 4-monooxygenase (Photinus pyralis), P08659 | purified FLuc, Km substrates, luminescence inhibition;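 note: plate controls were vehicle for no effect and reference inhibitor for full effect; nearly all actives have a fitted effect of over 55% in size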
# Target sequence (P08659 whole entry, looked up): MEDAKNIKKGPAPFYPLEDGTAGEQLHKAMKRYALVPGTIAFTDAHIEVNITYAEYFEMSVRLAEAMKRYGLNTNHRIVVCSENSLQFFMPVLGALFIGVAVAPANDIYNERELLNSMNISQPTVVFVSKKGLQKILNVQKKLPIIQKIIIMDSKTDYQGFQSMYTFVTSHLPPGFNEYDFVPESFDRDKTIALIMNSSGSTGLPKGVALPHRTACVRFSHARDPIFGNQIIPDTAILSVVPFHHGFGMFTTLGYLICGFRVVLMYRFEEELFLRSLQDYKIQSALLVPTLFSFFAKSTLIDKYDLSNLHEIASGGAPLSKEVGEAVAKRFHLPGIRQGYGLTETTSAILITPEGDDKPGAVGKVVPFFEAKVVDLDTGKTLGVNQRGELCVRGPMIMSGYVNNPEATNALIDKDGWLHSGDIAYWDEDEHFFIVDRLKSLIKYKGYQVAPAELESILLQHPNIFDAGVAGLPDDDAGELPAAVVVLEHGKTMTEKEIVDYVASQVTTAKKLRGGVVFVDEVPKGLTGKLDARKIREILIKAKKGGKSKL
#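 Purified P. pyralis luciferase, 10 nM final, with Km-level 10 uM D-luciferin and 10 uM ATP in 50 mM Tris acetate pH 7.5, 10 mM Mg acetate, 0.01% Tween-20, 0.05% BSA; 6-point qHTS titration about 60 µM downward; luminescence read.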
# NPC1 promoter act: qHTS Assay for NPC1 Promoter Activators. Potency, µM (titrated, usually from 9.22 µM), inactives show at the top dose activation, hits mostly activators. Huh7 NPC1 promoter luciferase reporter, 24 h. hit rate 2.4% among 320,000; note: % of control where 0% means no effect; nearly all actives have a fitted effect of over 60% in size
#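 Compounds in DMSO were transferred onto Huh7 NPC1-luciferase reporter cells pre-incubated 2 h; after 24 h at 37 °C, Amplite reagent was dispensed and luminescence recorded 10 min later.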
# ELG1 genotoxic: qHTS screen for small molecules that induce genotoxicity in human embryonic kidney (HEK293T) cells expressing luciferase-tagged ELG1; Potency, µM (doses to about 46 µM), without a hit: top-dose activity change, positive = activation, most hits filed as activators; HEK293T ELG1-luciferase reporter, luminescence, 16 h; AID 504466, 2011; hit rate 1.3% among 330,000; note: % of control where 0% means no effect; nearly all actives have a fitted effect of over 60% in size
#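 Step 1: seed 2,000 HEK293T ELG1-luciferase cells per well. Step 2: add compound or DMSO, incubate 16 hr at 37 °C. Step 3: ONE-Glo, 30 min at room temperature, read luminescence.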
# Rab9 prom act: qHTS Assay for Rab9 Promoter Activators; hit rate 2.8% among 320,000; AID 485297, 2010; Potency, µM (series often up to 9.22 µM), inactives show at the top dose activation, negative = inhibition, actives largely listed as activators; Huh7 Rab9 promoter-luciferase reporter, luminescence, 24 h; note: % of control where 0% means no effect; nearly all actives have a fitted effect of over 60% in size
#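 Promoter activation is measured as luciferase luminescence in Huh7 cells stably transfected with a Rab9 promoter–luciferase construct, following 24 h compound exposure at 37 °C and 10 min reagent incubation at ambient temperature.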
# SMN2 splice up: qHTS Assay for Enhancers of SMN2 Splice Variant Expression; Potency, µM (titrated, usually from 46.1 µM), without a hit: at the top dose activity change, positive = activation, usual class: activators; hit rate 2.8% among 210,000; AID 1458, 2008; HEK293 SMN2-luciferase splicing reporter, luminescence, 30-36 h; note: % of control where 0% means no effect; nearly all actives have a fitted effect of over 55% in size
#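 qHTS luciferase splicing reporter: luminescence rises when SMN2 exon 7 is included in transfected HEK293 cells. Compound exposure lasted 30-36 h at 37C, with 4.5 mM final sodium butyrate as control, followed by a ONE-Glo read.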
# An asterisk follows results filed as active; ? = inconclusive; . = no result given; [ ] = dose if it differs, or a comment. Calls come from the whole dose curve; as a rule, active = well fitted curve in the direction sought with a large enough effect; inconclusive = small, poorly fitted or top-dose-only effect, or another doubt; inactive = no such curve, though single readings can be large; an effect the other way counts as inactive or inconclusive. Potency is the fitted concentration of half-maximal effect.
SMILES,ELG1 repair inh,FLuc modulator,NPC1 promoter act,ELG1 genotoxic,Rab9 prom act,SMN2 splice up
Nc1c(-c2ccccc2)cnn1-c1cccc(Cl)c1,?,3.4µM*,1.1µM*,?,1.4µM*,.
O=C(CCCOc1ccccc1)N1CCN(c2ccc(F)cc2)CC1,?,27µM*,25%,?,27%,-4%
O=c1oc2cc(O)ccc2cc1-c1nc(-c2ccc(Cl)c(Cl)c2)cs1,.,-4%,.,.,.,.
O=C(Nc1ccccc1)c1cc2n(n1)C(C(F)(F)F)CC(C1CC1)N2 (configuration not stated),?,-17%,2.8µM*,?,1.8µM*,.
N/C(=N\OC(=O)c1cccnc1)c1ccccc1Cl,?,17µM*,23%,3%,20%,-33%
C=CCC(O)(C#Cc1ccccc1)c1ccccc1 (configuration not stated),.,.,.,.,.,2%
CN(CC(=O)Nc1ccc(F)c(F)c1F)C(=O)c1cc(-c2ccncc2)nc2ccccc12,23µM*,2%,-1%,-7%,-5%,.
CN(CC(=O)Nc1cccc(F)c1)C(=O)CCCc1cccs1,2%,1%,3%,-3%,-3%,.
COc1ccc(CN=C2Nc3ccccc3CS2)cc1,?,2.7µM*,1µM*,?,1.6µM*,3.5µM*
COc1cccc(NC(=O)COC(=O)c2ccccc2F)c1,-3%,12µM*,-1%,-1%,1%,10%
CCOc1ccccc1OCCCNCc1ccco1,0%,5%,-1%,-5%,2%,0%
COc1ccc(Sc2nc(-c3ccccn3)ncc2OC)cc1,15µM*,-8%,-6%,-7%,-9%,-74%
CC(=O)Oc1ccc(C(=O)Cc2ccc3ccccc3n2)c(O)c1C,?,5.4µM*,?,?,?,?
CC1=NN(C(N)=S)C(=O)C1N=Nc1c(Br)cc(Br)cc1Br (configuration not stated),3%,?,15%,-10%,5%,.
Cc1ccc(-n2cc(C(=O)Oc3ccc(F)cc3)c3ccccc3c2=O)cc1,.,-5%,.,.,.,.
CC1=NN(C(N)=S)C(=O)C1N=Nc1cccc(Cl)c1 (configuration not stated),?,17µM*,?,?,?,.
COCCNC(=O)c1c[nH]c2ccc(S(=O)(=O)N3CCc4ccccc43)cc2c1=O,10µM*,-20%,-11%,-15%,-3%,.
O=C1C=CC(=O)c2c(O)c(Cl)c(Cl)c(O)c21,.,.,.,.,.,-15%
N#CC(C#N)=C(N)/C(C#N)=C/c1ccc2[nH]ccc2c1,.,.,.,.,.,-12%
COc1ccc(-n2c(SCC(=O)Nc3nccs3)nnc2-c2ccoc2C)cc1,21µM*,7%,-1%,0%,-6%,4%
CCc1ccc(N=C2NC(=O)CC(C(=O)Nc3ccc(OC)cc3)S2)cc1 (configuration not stated),.,-2%,.,.,.,-3%
Cc1cc(C)n2nc(SCC(=O)NC3CCCC(C)C3C)nc2n1 (configuration not stated),22%,-3%,-4%,-1%[9.26 µM],0%,.
CCOC(=O)c1c(-c2ccc(C)cc2)csc1NC(=O)c1cc(=O)c2cc(C)cc(C)c2o1,.,5%,.,.,.,.
O=C(O)Cn1c(=O)n(Cc2ccccc2)c2ccccc21,-4%,-1%,4%,4%,9%,.
O=C(Cc1ccccc1)Nc1ccc2c(c1)C(=O)N(CC1CCCO1)C2=O (configuration not stated),8%,?,-3%,0%,6%,3%
SMILES,ELG1 repair inh,FLuc modulator,NPC1 promoter act,ELG1 genotoxic,Rab9 prom act,SMN2 splice up
O=C(NC1CCS(=O)(=O)C1)c1cccc(S(=O)(=O)N2CCCC2)c1 (configuration not stated),10%,-1%,-4%,1%,0%,9%
COC(=O)c1c(-c2ccc(Br)cc2)csc1NC(=O)Cc1ccc(OC)c(OC)c1,18µM*,0%,-2%,-13%,-19%,-74%
Cc1ccc(NC(=S)N2CCN(S(=O)(=O)c3ccc(C)cc3)CC2)cc1,-5%,4%,4%,-6%,-3%,.
Cc1nc2[nH]c(=O)[nH]c(=O)c2[nH]1,.,.,.,.,.,2%
COc1ccc(S(=O)(=O)Nc2cc3c4c(c2)CCN4C(=O)CC3)cc1C,23%,0%,-1%,10%,0%,.
CN(C)c1nc(N)nc(-c2nc3ccccc3s2)n1,?,?,8%,3.3µM*,?,8.9µM*
COc1cccc(N(CC(=O)NCCSc2ccc(Cl)cc2)S(C)(=O)=O)c1,-21%,6%,-1%,-6%,-3%,11%
CN(C)c1ccc(/C=N/OC(=O)Nc2ccccc2)cc1,?,1.1µM*,0.71µM*,?,0.45µM*,.
CC(=O)NCCC(=O)Nc1sc2c(c1-c1nc3ccccc3[nH]1)CCCC2,15µM*,?,-6%,-6%,0%,1%
CSc1ncccc1C(=O)OCC(=O)c1ccc(Br)s1,0%,12µM*,0%,-2%,9%,2%
Cc1cc(NS(=O)(=O)c2ccc(NC(=O)/C=C/c3ccccc3)cc2)no1,-1%,?,2%,4%,0%,.
CC(C)n1cc(CN2CCCC(C(=O)Nc3ccccc3Oc3cccnc3)C2)cn1 (configuration not stated),-7%,-1%,-2%,0%,0%,.
CC(=O)Nc1ccc(NC(=O)C(C)OC(=O)C(C)SCC(=O)Nc2ccc(C)cc2)cc1 (configuration not stated),?,?,0%,-8%,14%,.
Cc1ccc2nc(CSc3nc(C)ccc3C#N)[nH]c2c1,?,0.54µM*,?,11%,0.56µM*,2.5µM*
COc1ccccc1-c1cc(NC(=O)COc2ccc(C)c(C)c2)n(-c2ccccc2)n1,.,-11%,.,.,.,.
Cc1c(C(=O)N2CCN(c3ccc([N+](=O)[O-])cc3)CC2)oc2ccccc12,11µM*,4%,0%,0%,-11%,.
CCCS(=O)(=O)N1CC(=O)N(c2ccccc2C)C(C)(C(=O)NC2CCCCC2)C1 (configuration not stated),.,-1%,.,.,.,.
OC1(c2ccc(OC(F)F)cc2)CSC(=Nc2cccnc2)N1Cc1ccco1 (configuration not stated),18µM*,0%,-5%,-15%,-14%,-92%
Cc1ccc(C(=O)Nc2ccc(C(=O)N3CCCCC3)cc2)o1,?,24µM*,?,?,?,.
O=C(/C=C\Nc1cccc(F)c1)c1cccs1,?,0.85µM*,4µM*,?,4µM*,6.3µM*
CC(C)c1cccc(C(C)C)c1NC1=NS(=O)(=O)c2ccccc21,.,3%,.,.,.,2%

# From PubChem
